From PubChem
This is a sample that favours compounds with a hit; in the whole collection about 7.5% have one here.
Rab9 promoter act = Rab9 promoter activation | Potency, µM (titrated, usually from 9.22 µM), for inactives: at the highest dose activation, negative = inhibition, hits mostly activators | Huh7 Rab9 promoter-luciferase reporter, luminescence, 24 h | 2.8% of 320,000 active; further: % of control where 0% means no effect; nearly all actives have a fitted effect of over 60% in size
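Measured in stably transfected Huh7 cells bearing a Rab9 promoter–luciferase construct: 24 h compound treatment at 37 °C, followed by luminescence detection.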
NPC1 prom act = activates the NPC1 promoter. AID 485313. Potency, µM (top dose mostly 9.22 µM), inactives show at the top dose activation, usual class: activators. 2.4% of 320,000 active. Huh7 NPC1 promoter luciferase reporter, 24 h; further: % of control where 0% means no effect; nearly all actives have a fitted effect of over 60% in size
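Huh7 reporter cells (NPC1 promoter driving luciferase) are dosed with compound for 24 h at 37 °C, 5% CO2; luciferase detection reagent is then added and luminescence measured after 10 min at ambient temperature.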
FLuc counter = firefly luciferase modulation, counter-screen for miR-21 project | Potency, µM (series often up to 57.5 µM), for the others: at the top dose activity change, negative = inhibition, most hits filed as inhibitors | P08659 | purified FLuc, Km substrates, luminescence inhibition | 6.9% of 360,000 active | AID 588342;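 further: plate controls were vehicle for no effect and reference inhibitor for full effect; nearly all actives have a fitted effect of over 55% in size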
Target sequence (P08659 whole entry, looked up): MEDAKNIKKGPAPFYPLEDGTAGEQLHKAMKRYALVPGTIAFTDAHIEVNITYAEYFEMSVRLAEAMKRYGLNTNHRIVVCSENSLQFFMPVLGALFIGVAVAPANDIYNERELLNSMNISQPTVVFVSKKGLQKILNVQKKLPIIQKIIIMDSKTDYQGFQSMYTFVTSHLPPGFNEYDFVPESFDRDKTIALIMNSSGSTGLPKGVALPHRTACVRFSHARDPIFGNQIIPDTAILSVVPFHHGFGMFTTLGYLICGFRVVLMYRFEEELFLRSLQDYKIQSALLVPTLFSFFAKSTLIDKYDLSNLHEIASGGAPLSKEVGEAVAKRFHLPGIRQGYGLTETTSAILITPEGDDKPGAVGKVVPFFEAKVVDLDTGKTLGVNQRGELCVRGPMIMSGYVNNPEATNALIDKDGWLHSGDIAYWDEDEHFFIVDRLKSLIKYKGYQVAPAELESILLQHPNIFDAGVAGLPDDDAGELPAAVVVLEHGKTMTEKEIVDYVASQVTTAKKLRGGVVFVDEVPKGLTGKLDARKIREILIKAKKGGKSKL
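Purified P. pyralis luciferase, 10 nM final, with Km-level 10 uM D-luciferin and 10 uM ATP in 50 mM Tris acetate pH 7.5, 10 mM Mg acetate, 0.01% Tween-20, 0.05% BSA; 6-point qHTS titration about 60 µM downward; luminescence read.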
SMN2 splice enh = enhancers of SMN2 splice variant expression | HEK293 SMN2-luciferase splicing reporter, luminescence, 30-36 h | 2.8% of 210,000 active | Potency, µM (highest dose often 46.1 µM), for inactives: at the highest dose activity change, positive = activation, actives largely listed as activators; further: % of control where 0% means no effect; nearly all actives have a fitted effect of over 55% in size
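HEK293 cells carry an SMN2 […]–luciferase reporter in which exon 7 inclusion puts luciferase in frame. Cells were plated 10-12 h before compound addition, then incubated 30-36 h at 37C. ONE-Glo luminescence was read; sodium butyrate at 4.5 mM final served as control.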
ELG1 genotox = genotoxicity induction in ELG1-luciferase HEK293T cells | AID 504466 | HEK293T ELG1-luciferase reporter, luminescence, 16 h | 1.3% of 330,000 active | Potency, µM (titrated, usually from 46 µM), for inactives: top-dose activity change, positive = activation, actives largely listed as activators; further: % of control where 0% means no effect; nearly all actives have a fitted effect of over 60% in size
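Genotoxicity was scored as increased ELG1-luciferase reporter signal, measured by ONE-Glo luminescence (30 min, room temperature). Compound or vehicle exposure of the HEK293T reporter cells lasted 16 hr at 37°C.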
Numbers without * were called inactive. The call rests on the fitted dose curve; in most records, active means well fitted curve in the direction sought with a large enough effect; inconclusive means small, poorly fitted or top-dose-only effect, or another doubt; inactive means no such curve, though single readings can be large; an effect the other way counts as inactive or inconclusive. Potency means the concentration at half of the fitted maximal effect.

CCOC(=O)C1=C(C)N(CC)C(=S)NC1c1ccc(Cl)cc1 (configuration not stated) was read as Rab9 promoter act 0%, NPC1 prom act -1%, FLuc counter 3%, SMN2 splice enh -4% and ELG1 genotox -1%.
`CCN(CC)CCCN(C(=O)c1cccs1)c1nc(-c2ccc(OC)cc2)cs1` gave Rab9 promoter act -5%, NPC1 prom act 1%, FLuc counter 4%, SMN2 splice enh -34% and ELG1 genotox 1%.
N#Cc1ccc(N=c2ssnc2Cl)cc1 was read as Rab9 promoter act 9%, NPC1 prom act 9%, FLuc counter 15µM*, SMN2 splice enh 14% and ELG1 genotox 0%.
O=C(CN=C1NS(=O)(=O)c2ccccc21)OCC(=O)c1cc(F)ccc1F was read as Rab9 promoter act 0%, NPC1 prom act -3%, FLuc counter -4%, SMN2 splice enh -7% and ELG1 genotox 1%.
Screening CCOC(=O)c1c(/N=C/c2ccc(OC)cc2O)sc2c1CCN(C)C2 returned Rab9 promoter act -3%, NPC1 prom act 1%, FLuc counter inconclusive and ELG1 genotox -2%.
Screening Cc1cccc(-n2ncc3c(N(CCO)CCO)ncnc32)c1 returned Rab9 promoter act 3.5µM*, NPC1 prom act 3.2µM*, FLuc counter 15µM*, SMN2 splice enh 14µM* and ELG1 genotox inconclusive.
Screening Nc1nc2nc(-c3ccccc3)cc(=O)n2[nH]1 returned Rab9 promoter act 17%, NPC1 prom act 0%, FLuc counter 12µM*, SMN2 splice enh 0% and ELG1 genotox -7%.
For O=C1c2nc3cc(-c4ccco4)[nH]n3c(=O)c2CN1C1CCCCC1 the results were Rab9 promoter act 14%, NPC1 prom act 28%, FLuc counter 2.4µM* and ELG1 genotox inconclusive.
For O=C(COC(=O)/C=C/c1ccc2c(c1)OCO2)Nc1ccccc1 the results were Rab9 promoter act 4%, NPC1 prom act -10%, FLuc counter 21µM*, SMN2 splice enh 0% and ELG1 genotox 6%.
`C/C(NC(=O)c1ccccc1)=C1/C(=O)CC2C1C2(C)C` (configuration not stated) gave Rab9 promoter act inconclusive, NPC1 prom act 29%, FLuc counter 15µM*, SMN2 splice enh -4% and ELG1 genotox inconclusive.
Screening CCOc1cc(/C=C2/SC(=S)N(CC(=O)O)C2=O)ccc1OC(=O)c1cccs1 returned Rab9 promoter act 10%, NPC1 prom act 5%, FLuc counter 17µM* and ELG1 genotox -2%.
Screening COc1cc(N=Cc2c(CO)cnc(C)c2O)cc(OC)c1OC returned Rab9 promoter act 0%, NPC1 prom act -4%, FLuc counter 9% and ELG1 genotox -3%.
Screening COCCn1c(=O)c(CCc2ccccc2)nc2cnc(OC)nc21 returned SMN2 splice enh -9%.
CCOC(=O)N/N=C/c1ccc(N(CC)CC)cc1O was read as Rab9 promoter act -2%, NPC1 prom act -11%, FLuc counter 24µM*, SMN2 splice enh inconclusive and ELG1 genotox inconclusive.
For CCOC(=O)Cc1csc(NC(=O)CC)n1 the results were Rab9 promoter act -2%, NPC1 prom act -4%, FLuc counter 1%, SMN2 splice enh 0% and ELG1 genotox 0%.
C[C@@H](C(=O)Nc1ccc2ccccc2c1)[C@H]1C[C@]1(C)[C@H](NP(=O)(c1ccccc1)c1ccccc1)c1ccccc1 was read as Rab9 promoter act -10%, NPC1 prom act -3%, FLuc counter -1%, SMN2 splice enh -51% and ELG1 genotox -12%.
Screening C/C(=N\NC(=O)C1COc2ccccc2O1)c1ccc(C)o1 (configuration not stated) returned Rab9 promoter act -1%, NPC1 prom act 6%, FLuc counter 0%, SMN2 splice enh -18% and ELG1 genotox 3%.
Screening COc1ccc(NC(=O)c2cc(C)n(Cc3cccs3)c2C)cc1 returned Rab9 promoter act 0.32µM*, NPC1 prom act 0.56µM*, FLuc counter 0.85µM* and ELG1 genotox inconclusive.
For Cc1ccc2c(c1)nnn2C1CCN(CC(=O)NCCc2ccccc2)CC1 the results were Rab9 promoter act 1%, NPC1 prom act 0%, FLuc counter -1%, SMN2 splice enh -6% and ELG1 genotox -2%.
For C/C(=N\Nc1ccccn1)c1ccc(C(C)C)cc1 the results were Rab9 promoter act inconclusive, NPC1 prom act inconclusive, FLuc counter 9.5µM*, SMN2 splice enh inconclusive and ELG1 genotox 13%.
Screening Cc1ccc(-c2cc(C(=O)N3CCN(c4ccccc4)CC3)c3ccccc3n2)cc1C returned FLuc counter 2.4µM*.
Cc1ccc(Nc2nc(N)nc(CSc3nccn3C)n2)cc1 was read as Rab9 promoter act 1.6µM*, NPC1 prom act 2.5µM*, FLuc counter 9.5µM*, SMN2 splice enh 13µM* and ELG1 genotox 2.9µM*.
Screening COCCCNc1oc(/C=C/c2ccccc2)nc1C#N returned Rab9 promoter act 1.1µM*, NPC1 prom act 3.5µM*, FLuc counter 3.4µM* and ELG1 genotox 2.9µM*.
For COCCCNC(=O)CCCn1c(=O)c2cccn2c2cccnc21 the results were FLuc counter -5%.
Screening CC1CCc2sc(C(=O)NCc3ccc(F)cc3)cc2C1 (configuration not stated) returned Rab9 promoter act 18%, NPC1 prom act 0%, FLuc counter inconclusive, SMN2 splice enh -8% and ELG1 genotox 6%.
`CCN=c1scc(C)n1/N=C/c1ccc(O)c(O)c1O` gave Rab9 promoter act 20%, NPC1 prom act 1%, FLuc counter 3.4µM*, SMN2 splice enh -15% and ELG1 genotox -4%.
Screening COCc1nc2oc3ccccc3c(=O)c2cc1C(=O)OC returned Rab9 promoter act 4.5µM*, NPC1 prom act inconclusive, FLuc counter 15µM* and ELG1 genotox inconclusive.
FC(F)(F)c1ccc(-c2noc(-c3ccccc3Br)n2)cc1 was read as FLuc counter 11µM*.
